# Tested on: STK36
# Details: concentration: 1 μM, replicates: in singlicate; n = 1
# 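Also: KINOMEscan kinase panel screen.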
row,Compound,%Inh
1,[2H]C([2H])(c1cccc(C(F)(F)F)c1C)n1ccn2c(=O)nc(N3CCOCC3)cc12 [GSK2336394],0%
2,N#Cc1c(N2CCOCC2)sc(-c2ccn[nH]2)c1-c1ccc(Cl)cc1,0%
3,CN(C1=C(c2ccccc2)C(=O)NC1=O)c1ccccc1 [SB-334860],0%
4,Cc1cn2c(=O)cc(N3CCOCC3)nc2n1Cc1cccc(Cl)c1Cl [GSK2334006],0%
5,Fc1ccc(-c2ncn(CCCN3CCOCC3)c2-c2cccnc2)cc1 [SB-211743],0%
6,O=c1cc(N2CCOCC2)nc2n(Cc3cccc(F)c3)ccn12 [GSK2297430],0%
7,O=C(Nc1cccc(-c2nn3ncccc3c2-c2ccnc(Nc3cccc(C(F)(F)F)c3)n2)c1)c1c(F)cccc1F [GSK299495],99%
8,Cc1c2ccc(N(C)c3ccnc(Nc4cccc(S(N)(=O)=O)c4)n3)cc2nn1Cc1ccccc1.Cl.Cl [GW787226],39%
9,O=C(Nc1n[nH]c2cc(-c3cccc(F)c3)ccc12)C1CC1 [SB-735464],16%
10,CCCCCc1nc2c(N)ncnc2n1CCCCC [SKF-97255],0%
11,Cc1ccc(C(=O)NCC(N)=O)cc1-n1c(C)cc(OCc2ccc(F)cc2F)c(Br)c1=O,15%
12,NCC(NC(=O)c1cc(-c2cn[nH]c2)c(-c2ccnc3[nH]ccc23)s1)c1ccccc1.O=C(O)C(F)(F)F.O=C(O)C(F)(F)F (stereo not shown) [GSK1325775],0%
13,COc1ccc(Nc2nccc(N3CCC(NC(=O)Nc4cccc(C(C)=O)c4)C3)n2)cc1 (stereo not shown) [GSK1379731],0%

# From article PMC5540273 (PLoS ONE, 2017)
